# Measurements reported in PubChem BioAssay (NCATS).
# Where “and” joins values, the source holds several entries; their conditions need not be identical. Equal entries are not always repeated. Unmarked numbers belong to inactive results. Results filed as inconclusive are left out. Calls of active or inactive are those of the source. Unless noted, calls come from the whole dose curve; as a rule, active = well fitted curve in either direction with a large enough effect (not every such curve was filed as active); inconclusive = small, poorly fitted or top-dose-only effect, or another doubt; inactive = flat fitted curve, though single readings scatter.
# Key:
# [1] = AP1 Signaling Pathway (AID 357);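 note: ME-180 reporter cells stimulated with EGF at its EC50 level; % is set by controls: 0 for no effect and ±100 for the full control effect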
# Method in brief: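 In this screen, ME-180 cells in Opti-MEM with 0.5% dialyzed FBS received EC50 EGF and compound titrations for 5 h. AP-1 reporter beta-lactamase was detected via CCF4 ratio, giving AC50 for positive and negative modulators.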
# [2] = target: Cytochrome P450 1A2 (Homo sapiens) (UniProt P05177); test: p450-cyp1a2 (AID 410; calls by dose curve; note: potency is the fitted concentration of half-maximal effect;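 for activity change, negative = inhibition: -100% = full effect of reference inhibitor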)
# Chain of Cytochrome P450 1A2 (Homo sapiens) (P05177 whole entry, looked up): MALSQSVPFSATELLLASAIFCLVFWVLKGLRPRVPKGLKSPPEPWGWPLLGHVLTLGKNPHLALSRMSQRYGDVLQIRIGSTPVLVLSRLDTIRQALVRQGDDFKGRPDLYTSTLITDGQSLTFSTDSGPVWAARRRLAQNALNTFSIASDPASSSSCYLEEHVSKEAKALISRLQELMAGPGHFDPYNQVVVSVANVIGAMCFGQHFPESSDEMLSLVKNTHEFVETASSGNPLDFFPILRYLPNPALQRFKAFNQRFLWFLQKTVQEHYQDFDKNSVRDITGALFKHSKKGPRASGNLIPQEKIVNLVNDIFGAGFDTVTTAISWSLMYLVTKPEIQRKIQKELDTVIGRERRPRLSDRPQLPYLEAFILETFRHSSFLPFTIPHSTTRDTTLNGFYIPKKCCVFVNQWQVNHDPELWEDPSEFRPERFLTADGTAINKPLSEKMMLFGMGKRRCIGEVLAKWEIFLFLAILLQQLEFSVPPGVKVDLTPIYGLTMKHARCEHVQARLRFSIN
# Method in brief: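 20nM CYP1A2, 100uM Luciferin-ME (=Km), 100mM KPO4; cpd 10 min RT; +NADPH regen, 60 min RT; stop/detect 20 min; luminescence. Normalized to furafylline 57 uM = full inhibition.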
# [3] = NFAT Signaling Pathway (AID 444); settings: Jurkat NFAT-bla M1, carbachol, beta-lactamase ratio, 5 h; at 17.2 µM (top of the series) unless noted;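 note: carbachol stimulus at about its EC50 of 1 µM final; % is set by controls: 0 for no effect and ±100 for the full control effect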
# Method in brief: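 Jurkat cells with NFAT-driven β-lactamase reporter and co-expressed M1 receptor, stimulated with carbachol (final 1 uM, ~EC50), compound titration, 5 h at 37 °C. CCF4 loaded 1 h at RT; 460/530 nm ratio gave %activity and AC50.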
# [4] = target: Lysosomal acid glucosylceramidase (Homo sapiens) (UniProt P04062); test: Glucocerebrosidase-p2 (AID 348; in the data active = potency below about 10 µM; note: potency is the fitted concentration of half-maximal effect); settings: purified GBA, blue fluorogenic substrate, 40 min
# Chain of Lysosomal acid glucosylceramidase (Homo sapiens) (P04062 whole entry, looked up): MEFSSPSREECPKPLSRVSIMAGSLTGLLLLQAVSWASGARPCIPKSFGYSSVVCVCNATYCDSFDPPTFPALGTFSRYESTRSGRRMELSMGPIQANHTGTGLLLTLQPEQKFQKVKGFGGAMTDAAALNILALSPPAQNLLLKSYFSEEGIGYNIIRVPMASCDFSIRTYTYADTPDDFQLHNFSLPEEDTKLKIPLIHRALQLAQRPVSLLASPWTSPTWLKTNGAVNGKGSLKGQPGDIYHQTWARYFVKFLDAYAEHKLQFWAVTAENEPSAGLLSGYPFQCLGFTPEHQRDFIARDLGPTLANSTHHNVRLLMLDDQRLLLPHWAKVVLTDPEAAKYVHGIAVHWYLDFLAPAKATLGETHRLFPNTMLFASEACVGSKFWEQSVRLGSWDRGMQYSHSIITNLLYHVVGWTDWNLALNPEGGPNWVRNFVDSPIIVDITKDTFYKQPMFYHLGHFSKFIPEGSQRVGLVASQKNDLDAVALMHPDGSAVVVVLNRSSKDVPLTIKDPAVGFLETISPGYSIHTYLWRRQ
# Method in brief: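 Normal human glucocerebrosidase (0.2 nM) with blue fluorogenic substrate (80 uM final) in citrate/phosphate pH 5.9 with 10mM sodium taurocholate, 0.01% tween-20; 40 min RT, NaOH/glycine stop; fluorescence Ex 365/Em 440; AC50 from a titration from 0.6 nM upwards.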
# [5] = Cell Viability - BJ (AID 421; calls by dose curve;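 note: potency is the fitted concentration of half-maximal effect; cells exposed to compound for 40 hours at 37 °C before readout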); settings: BJ fibroblast viability, qHTS
# Method in brief: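 Normal human BJ foreskin fibroblasts, 1500/well in complete medium, treated 40 hr at 37 °C. Cellular ATP by CellTiter-Glo luminescence; normalized to DMSO and 100 uM tamoxifen, AC50 from Hill fit.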
# [6] = Cell Viability - Jurkat (AID 426;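 active = dose-dependent loss of cell ATP signal giving a full or clear fitted curve, ranked by lower potency value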; note: potency is the fitted concentration of half-maximal effect); settings: qHTS
# Method in brief: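 Luminescent ATP read-out (CellTiter-Glo, 20 min at room temperature) after 40 hr compound exposure at 37 °C of Jurkat E6-1 cells, 5000/well. Decreased ATP taken as cytotoxicity; AC50 from standard Hill equation.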
# [7] = Cell Viability - Hek293 (AID 427;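 active = compounds whose dose-response curve shows a full or clear partial loss of cell viability, called from curve shape rather than a numeric limit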;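 note: potency is the fitted concentration of half-maximal effect; cells exposed to compound for 40 hours at 37 °C before reading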); settings: qHTS
# Method in brief: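 HEK293 cells in complete medium were exposed to compound for 40 hr at 37 °C, then cellular ATP was read by CellTiter-Glo luminescence. Data were normalized to DMSO (basal) and 100 uM tamoxifen (100% inhibition), and AC50 came from Hill fits.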
# [8] = Cell Viability - HepG2 (AID 433; calls by dose curve;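 note: potency is the fitted concentration of half-maximal effect; potency for ATP loss meaning cytotoxicity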); settings: qHTS
# Method in brief: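 In this qHTS format, a 40 h, 37 °C compound incubation of HepG2 cells in complete medium precedes a 20 min CellTiter-Glo step at room temperature. Tamoxifen and doxorubicin serve as positive controls; Hill-equation fits yield AC50.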
# [9] = Cell Viability - MRC5 (AID 434; calls by dose curve;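 note: potency is the fitted concentration of half-maximal effect; potency reflects cytotoxicity seen as loss of intracellular ATP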); settings: MRC5 lung fibroblast viability, qHTS
# Method in brief: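 ATP luminescence read-out (CellTiter-Glo, 20 min RT) after 40 hr, 37 °C compound exposure of 1500 MRC5 cells/well. Data normalized to DMSO (basal) and 100 uM tamoxifen (100% inhibition); AC50 from standard Hill equation.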
# [10] = Cell Viability - SK-N-SH (AID 435; calls by dose curve;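 note: potency is the fitted concentration of half-maximal effect; compound exposure lasted 40 h at 37 °C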); settings: SK-N-SH neuroblastoma cell viability qHTS
# Method in brief: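 Human neuroblastoma line, 40 h exposure at 37 °C, ATP quantified via luciferase luminescence; DMSO and 100 uM tamoxifen define 0 and 100% inhibition for AC50 fitting.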
smiles,measurement,setting,value
CCCOc1cc(N)ccc1C(=O)OCCN(CC)CC,outcome,[1],inactive
same,Potency,[2],12.6 µM (active)
Cc1cc(-c2ccc(N=Nc3ccc4c(S(=O)(=O)O)cc(S(=O)(=O)O)c(N)c4c3O)c(C)c2)ccc1N=Nc1ccc2c(S(=O)(=O)O)cc(S(=O)(=O)O)c(N)c2c1O,Potency,[2],12.6 µM (active)
CC1(C)S[C@@H]2[C@H](NC(=O)C3(N)CCCCC3)C(=O)N2[C@H]1C(=O)O,outcome,[1],inactive
same,"activity change, negative = inhibition",[3],-19.8%
C[C@]12CC[C@@H]3c4ccc(OC(=O)c5ccccc5)cc4CC[C@H]3[C@@H]1CC[C@@H]2O,outcome,[1],inactive
COc1cc(S(C)=O)ccc1-c1nc2ncccc2[nH]1 (centres undefined),outcome,[1],inactive
same,Potency,[2],0.251 µM (active)
same,"activity change, negative = inhibition",[3],21.1%
Cc1cc(C)c(NC(=O)C[C@H](CC(=O)O)c2cccc3ccccc23)c(C(=O)N2CCC3(CCCC3)CC2)c1,outcome,[1],inactive
same,Potency,[2],inactive
same,"activity change, negative = inhibition",[3],-7.66% [at 38 µM]
O=P(O)(O)OP(=O)(O)O,Potency,[4],> 11.4 µM
same,outcome,[1],inactive
same,"activity change, negative = inhibition",[3],3.99% [at 7.69 µM]
CN1C(=O)OC(C)(C)C1=O,outcome,[1],inactive
same,Potency,[2],inactive
same,"activity change, negative = inhibition",[3],-1.31%
N[C@@H](Cc1cc(I)c(Oc2ccc(O)c(I)c2)c(I)c1)C(=O)O,outcome,[1],inactive
same,"activity change, negative = inhibition",[3],7.62%
CCCCC(=O)O[C@H]1CC[C@H]2[C@@H]3CCc4cc(O)ccc4[C@H]3CC[C@]12C,outcome,[1],inactive
CC(=O)Oc1cc(C(F)(F)F)ccc1C(=O)O,Potency,[2],inactive
same,"activity change, negative = inhibition",[3],27.2%
O=C1NCCN1c1ncc([N+](=O)[O-])s1,outcome,[1],inactive
same,"activity change, negative = inhibition",[3],-7.97%
O=C(O)Cc1cc(I)c(Oc2ccc(O)c(I)c2)c(I)c1,outcome,[1],inactive
same,Potency,[2],12.6 µM (active)
same,"activity change, negative = inhibition",[3],-22.7%
CC(=O)N=c1sc(S(N)(=O)=O)nn1C,outcome,[1],inactive
same,Potency,[2],inactive
same,"activity change, negative = inhibition",[3],0.015% and 12.3%
O=C(O)CCC(=O)c1ccc(-c2ccccc2)cc1,outcome,[1],inactive
same,Potency,[2],12.6 µM (active)
same,"activity change, negative = inhibition",[3],-7.68%
COC(=O)c1ccccc1O,Potency,[5],> 92 µM
same,Potency,[6],> 92 µM
same,Potency,[7],> 92 µM
same,Potency,[8],> 92 µM
same,Potency,[9],> 92 µM
same,Potency,[10],> 92 µM
CCSc1ccc2c(c1)N(CCCN1CCN(C)CC1)c1ccccc1S2,Potency,[2],0.316 µM (active)
CCCC(CCC)C(=O)OC1C[C@H]2CC[C@@H](C1)[N+]2(C)C (some centres undefined),outcome,[1],inactive
same,"activity change, negative = inhibition",[3],-90.3% (active)
Cn1cc(NC(=O)c2cc(NC(=O)c3cc(NC=O)cn3C)cn2C)cc1C(=O)NCCC(=N)N,outcome,[1],inactive
CC(=O)Oc1cccc2c1C(=O)c1c(OC(C)=O)cc(C(=O)O)cc1C2=O,outcome,[1],inactive
same,"activity change, negative = inhibition",[3],-21.4%
CN(CCO)CC(O)Cn1cnc2c1c(=O)n(C)c(=O)n2C (centres undefined) (tested in a mixture with another compound),outcome,[1],inactive
same,"activity change, negative = inhibition",[3],-24.9%
CN1CCc2c(c3ccccc3n2Cc2ccccc2)C1,outcome,[1],inactive
same,Potency,[2],5.01 µM (active)
CCc1cn([C@H]2C[C@H](O)[C@@H](CO)O2)c(=O)[nH]c1=O,outcome,[1],inactive
same,"activity change, negative = inhibition",[3],23.4%
N[C@H](CC(=O)O)C(=O)O,outcome,[1],inactive
same,"activity change, negative = inhibition",[3],13.7% [at 38 µM]
O=C(O)Cc1nn(Cc2ccc(Br)cc2F)c(=O)c2ccccc12,Potency,[2],31.6 µM (active)
Oc1ccc(/C=C/c2cc(O)cc(O)c2)cc1,outcome,[1],inactive
same,Potency,[5],> 92 µM
same,Potency,[6],> 92 µM
same,Potency,[7],52.8 µM
same,Potency,[8],> 92 µM
same,Potency,[9],> 92 µM
same,Potency,[10],> 92 µM
Cc1cccc(C)c1NC(=O)C1CCCCN1C (centres undefined),outcome,[1],inactive
same,"activity change, negative = inhibition",[3],-26%
CC(=O)[C@H]1CC[C@H]2[C@@H]3C=CC4=CC(=O)CC[C@@]4(C)[C@H]3CC[C@]12C,outcome,[1],inactive
same,Potency,[2],inactive
O=C(O)c1ccc(OCCn2ccnc2)cc1,outcome,[1],inactive
same,"activity change, negative = inhibition",[3],-10.7%
Cn1nnnc1SCC1=C(C(=O)O)N2C(=O)[C@@H](NC(=O)[C@H](O)c3ccccc3)[C@H]2SC1,outcome,[1],inactive
same,"activity change, negative = inhibition",[3],5.92%
Cc1ncc(C[n+]2csc(CCO)c2C)c(N)n1,outcome,[1],inactive
same,"activity change, negative = inhibition",[3],-0.747%
CNC(=O)c1c(I)c(C(=O)NCC(=O)Nc2c(I)c(C(=O)O)c(I)c(C(=O)NCCO)c2I)c(I)c(N(C)C(C)=O)c1I,outcome,[1],inactive
same,Potency,[2],inactive
same,"activity change, negative = inhibition",[3],-16%
OB(O)O,Potency,[5],> 92 µM
same,Potency,[6],> 92 µM
same,Potency,[7],> 92 µM
same,Potency,[8],> 92 µM
same,Potency,[9],> 92 µM
same,Potency,[10],> 92 µM
[O-][N+](=Nc1ccccc1)c1ccccc1,Potency,[5],> 92 µM
same,Potency,[6],> 92 µM
same,Potency,[7],> 92 µM
same,Potency,[8],> 92 µM
same,Potency,[9],> 92 µM
same,Potency,[10],> 92 µM
Cc1ncc[nH]1,Potency,[5],> 92 µM
same,Potency,[6],> 92 µM
same,Potency,[7],> 92 µM
same,Potency,[8],> 92 µM
same,Potency,[9],> 92 µM
same,Potency,[10],> 92 µM
CO,Potency,[5],> 92 µM
same,Potency,[6],> 92 µM
same,Potency,[7],> 92 µM
same,Potency,[8],> 92 µM
same,Potency,[9],> 92 µM
same,Potency,[10],> 92 µM
